Results published in PubChem BioAssay AID1159580 (chemical genetic matrix, 2015).
Values joined by “and” are separate entries in the source; they are usually repeats but may differ in a detail not shown here. Equal values may be shown once. Screen size: about 5,500 compounds; about 2,000 (36%) were called active. Roughly 18% stayed inconclusive and do not appear here. Rule as the data show it: active = normalized growth mostly below about 0.91 (no sharp cut-off); inconclusive = no clear call, values can overlap the other calls; inactive = mostly above about 0.92. This is one part of the list.

Assay: chemical genetic growth profiling, strain panel (AID 1159580);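 also: tested at 20 µM; growth read once vehicle control cultures reached saturation at 30 °C; 1 = growth at the plate median or of vehicle wells; lower values mean less growth of the strain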
Details: S. cerevisiae deletion strains, growth OD

Measured: normalized growth

CC[C@@H](CO)NC(=O)[C@@H]1C=C2c3cccc4[nH]cc(c34)C[C@H]2N(C)C1
inactive: locus YAL013W, strain DEP1, stronger effect = lower value 0.989 | locus YAL021C, strain ccr4, stronger effect = lower value 1 | locus YAL026C, strain drs2, stronger effect = lower value 0.996 | locus YAL030W, strain snc1, stronger effect = lower value 0.997 | locus YBL061C, strain skt5, stronger effect = lower value 0.999 | locus YBR009C, strain hhf1, stronger effect = lower value 0.992 | locus YBR021W, strain FUR4, stronger effect = lower value 1 | locus YBR023C, strain chs3, stronger effect = lower value 0.997 | locus YBR171W, strain sec66, stronger effect = lower value 0.998 | locus YBR229C, strain ROT2, stronger effect = lower value 0.99 | locus YBR231C, strain swc5, stronger effect = lower value 0.988 | locus YBR279W, strain paf1, stronger effect = lower value 0.996 | locus YCL011C, strain gbp2, stronger effect = lower value 1 | locus YCL016C, strain dcc1, stronger effect = lower value 0.994 | locus YCL029C, strain bik1, stronger effect = lower value 0.984 | locus YCL069W, strain vba3, stronger effect = lower value 1 | locus YCR088W, strain abp1, stronger effect = lower value 0.998 | locus YDL005C, strain med2, stronger effect = lower value 1 | locus YDL035C, strain GPR1, stronger effect = lower value 1 | locus YDL040C, strain nat1, stronger effect = lower value 0.997 | locus YDL074C, strain BRE1, stronger effect = lower value 1.02 | locus YDL101C, strain DUN1, stronger effect = lower value 0.993 | locus YDL134C, strain PPH21, stronger effect = lower value 0.98 | locus YDL185W, strain tfp1, stronger effect = lower value 0.981 | locus YDL192W, strain arf1, stronger effect = lower value 0.988 | locus YDR001C, strain nth1, stronger effect = lower value 0.998 | locus YDR069C, strain doa4, stronger effect = lower value 0.995 | locus YDR101C, strain arx1, stronger effect = lower value 0.995 | locus YDR137W, strain rgp1, stronger effect = lower value 0.995 | locus YDR150W, strain NUM1, stronger effect = lower value 1 | locus YDR159W, strain sac3, stronger effect = lower value 0.992 | locus YDR162C, strain NBP2, stronger effect = lower value 1.02 | locus YDR195W, strain ref2 0.942 | locus YDR297W, strain sur2, stronger effect = lower value 0.994 | locus YDR318W, strain mcm21, stronger effect = lower value 0.982 | locus YDR334W, strain swr1, stronger effect = lower value 1 | locus YDR335W, strain msn5, stronger effect = lower value 0.999 | locus YDR388W, stronger effect = lower value 0.99 | locus YDR392W, strain spt3, stronger effect = lower value 0.995 | locus YDR502C, strain sam2, stronger effect = lower value 1 | locus YEL003W, strain gim4, stronger effect = lower value 0.998 | locus YEL037C, strain rad23, stronger effect = lower value 1 | locus YEL061C, strain CIN8 (second series), stronger effect = lower value 1 | locus YEL061C, strain CIN8, stronger effect = lower value 0.998 | locus YER015W, strain faa2, stronger effect = lower value 0.99 | locus YER016W, strain bim1, stronger effect = lower value 0.993 | locus YER110C, stronger effect = lower value 0.977 | locus YER111C, strain swi4, stronger effect = lower value 1 | locus YER155C, strain BEM2 (second series), stronger effect = lower value 0.961 | locus YER155C, strain BEM2, stronger effect = lower value 1 | locus YER167W, strain BCK2, stronger effect = lower value 0.974 | locus YFR010W, strain ubp6, stronger effect = lower value 0.985 | locus YGL078C, strain dbp3, stronger effect = lower value 0.998 | locus YGL086W, strain mad1, stronger effect = lower value 0.959 | locus YGL167C, strain pmr1, stronger effect = lower value 1.01 | locus YGL173C, strain kem1, stronger effect = lower value 0.995 | locus YGL227W, strain vid30, stronger effect = lower value 0.991 | locus YGL240W, strain doc1, stronger effect = lower value 0.981 | locus YGL248W, strain PDE1, stronger effect = lower value 0.986 | locus YGL253W, strain hxk2, stronger effect = lower value 1.01 | locus YGR078C, strain PAC10, stronger effect = lower value 0.994 | locus YGR135W, strain pre9, stronger effect = lower value 0.958 | locus YGR229C, strain SMI1, stronger effect = lower value 0.961 | locus YGR252W, strain gcn5, stronger effect = lower value 0.949 | locus YHR013C, strain ard1, stronger effect = lower value 1.02 | locus YHR027C, strain rpn1, stronger effect = lower value 1 | locus YHR030C, strain SLT2, stronger effect = lower value 0.99 and 1.07 | locus YHR079C, strain IRE1 (second series), stronger effect = lower value 0.991 | locus YHR079C, strain IRE1, stronger effect = lower value 1.07 | locus YHR094C, strain hxt1, stronger effect = lower value 0.985 | locus YHR129C, strain ARP1, stronger effect = lower value 0.989 | locus YHR142W, strain chs7, stronger effect = lower value 1.01 | locus YHR200W, strain rpn10, stronger effect = lower value 0.978 | locus YIL066C, strain RNR3, stronger effect = lower value 0.983 | locus YIL073C, strain SPO22, stronger effect = lower value 0.945 | locus YIL125W, strain kgd1, stronger effect = lower value 0.998 | locus YIR030C, strain dcg1, stronger effect = lower value 0.991 | locus YJL092W, strain hpr5, stronger effect = lower value 0.995 | locus YJL095W, strain BCK1 (second series), stronger effect = lower value 0.995 | locus YJL095W, strain BCK1, stronger effect = lower value 0.981 and 1.04 | locus YJL115W, strain asf1, stronger effect = lower value 0.995 | locus YJL129C, strain trk1, stronger effect = lower value 0.999 | locus YJL134W, strain LCB3, stronger effect = lower value 0.992 | locus YJL154C, strain vps35, stronger effect = lower value 0.998 | locus YJL164C, strain tpk1, stronger effect = lower value 0.991 | locus YJL166W, strain qcr8, stronger effect = lower value 0.947 | locus YJL168C, strain set2, stronger effect = lower value 0.984 | locus YJL187C, strain SWE1 (second series), stronger effect = lower value 0.996 | locus YJR043C, strain POL32, stronger effect = lower value 0.975 | locus YJR066W, strain TOR1, stronger effect = lower value 0.999 | locus YJR075W, strain HOC1, stronger effect = lower value 1.02
